POLB inh = qHTS Assay for Inhibitors of DNA Polymerase Beta; P06746; Pol beta primer extension/strand displacement, fluorescence kinetic; Potency, µM (highest dose often 114 µM), without a hit: at the top dose activity change, negative = inhibition, actives largely listed as inhibitors; 340,000 compounds, 1.3% hits; note: % is set by controls: 0 for no effect and ±100 for the full control effect
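10 nM enzyme + cpd, 15 min RT; start with substrate 50 nM final; read 0 min and after 10 min RT. Corrected, normalized data; 4-parameter Hill curve fit.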
POLI inh = qHTS for Inhibitors of Polymerase Iota | DNA polymerase iota (Homo sapiens), Q9UNA4 | AID 588590, 2011 | Potency, µM (series often up to 115 µM), inactives show top-dose activity, negative = inhibition, most hits filed as inhibitors | 390,000 compounds, 1% hits | Pol iota fluorescent replication assay, 10 min
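Pol iota at 10 nM preincubated 15 min with compounds at room temperature; reaction started with fluorescent substrate, 50 nM final. Fluorescence read kinetically at 0 and 10 min; buffer-only wells as negative control.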
FEN1 inh = qHTS Assay for the Inhibitors of Human Flap endonuclease 1 (FEN1). Recombinant FEN1 flap cleavage, fluorescence, 15 min. Potency, µM (top dose mostly 114 µM), without a hit: top-dose activity change, negative = inhibition, most hits filed as inhibitors. 390,000 compounds, 0.35% hits. AID 588795, 2011; note: % is set by controls: 0 for no effect and ±100 for the full control effect; nearly all actives have a fitted effect of over 65% in size
Target sequence (P39748 whole entry, looked up): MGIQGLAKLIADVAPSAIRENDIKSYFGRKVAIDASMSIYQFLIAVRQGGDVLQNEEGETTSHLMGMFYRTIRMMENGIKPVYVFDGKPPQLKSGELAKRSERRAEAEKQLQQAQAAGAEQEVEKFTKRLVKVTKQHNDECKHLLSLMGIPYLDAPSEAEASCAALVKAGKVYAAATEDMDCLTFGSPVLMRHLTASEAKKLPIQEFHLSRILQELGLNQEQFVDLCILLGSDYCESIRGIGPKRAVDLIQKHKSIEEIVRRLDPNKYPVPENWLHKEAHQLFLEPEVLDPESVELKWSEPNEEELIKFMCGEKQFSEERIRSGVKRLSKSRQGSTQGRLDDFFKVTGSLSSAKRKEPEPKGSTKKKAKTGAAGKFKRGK
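In this screen, 50 nM flap DNA substrate was added to 10 nM FEN1 pretreated with compound for 15 min at room temperature; cleavage was followed with reads at 0 and 15 min, and Hill fitting gave concentration–response parameters.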
POLH inh = qHTS for Inhibitors of Polymerase Eta. recombinant Pol eta, fluorescent DNA replication assay. Potency, µM (doses to about 114 µM), for the others: at the top dose activity change, negative = inhibition, hits mostly inhibitors. 390,000 compounds, 1.2% hits. AID 588591, 2011; note: % is set by controls: 0 for no effect and ±100 for the full control effect
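Fluorescent replication assay: 50 nM final substrate added after a 15 min room-temperature compound preincubation with 10 nM enzyme. Signal taken at 0 min and again at 10 min.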
WRN helicase inh = qHTS for Inhibitors of WRN Helicase; Bifunctional 3'-5' exonuclease/ATP-dependent helicase WRN (Homo sapiens), Q14191; WRN helicase unwinding, fluorescent forked duplex, kinetic; Potency, µM (highest dose often 114 µM), for inactives: at the highest dose activity change, negative = inhibition, usual class: inhibitors; 360,000 compounds, 0.46% hits; note: % is set by controls: 0 for no effect and ±100 for the full control effect; nearly all actives have a fitted effect of over 55% in size
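Kinetic fluorescence helicase assay: unwinding of a quenched forked DNA duplex (100 nM final) with 2 mM ATP final raises red fluorescence (525/598 nm). Compounds sat 15 min at room temperature with 20 nM WRN beforehand.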
POLK inh = qHTS for Inhibitors of Polymerase Kappa | purified Pol kappa, fluorescent DNA synthesis assay, 10 min | Potency, µM (series often up to 107 µM), for inactives: at the highest dose activity, negative = inhibition, most hits filed as inhibitors | 400,000 compounds, 0.53% hits | AID 588579, 2011; note: % is set by controls: 0 for no effect and ±100 for the full control effect
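Activity was followed as the change in fluorescence between reads at 0 and 10 min after starting the reaction with 50 nM substrate. Beforehand, 10 nM polymerase had been preincubated with compound for 15 min at room temperature.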
The depositor's hits bear a star; u = inconclusive; x = no result shown; [ ] = dose if it differs, or a comment. This is a sample that favours compounds with a hit; in the whole collection about 2.4% have one here. Calls come from the whole dose curve; as a rule, active = well fitted curve in the direction sought with a large enough effect; inconclusive = small, poorly fitted or top-dose-only effect, or another doubt; inactive = no such curve, though single readings can be large; an effect the other way counts as inactive or inconclusive. Potency is the fitted concentration of half-maximal effect.

SMILES	POLB inh	POLI inh	FEN1 inh	POLH inh	WRN helicase inh	POLK inh
Cc1c(NC(=O)c2cc([N+](=O)[O-])ccc2N2CCOCC2)cccc1-c1nc2ccccc2o1	11%	22µM*	-5%	-21%	x	9%
COc1cccc(/C=C/c2ccnc3ccccc23)c1OC	x	21%	-16%	x	x	-22%
CC1C(=O)N(Cc2cn(Cc3ccco3)nn2)CCS(=O)(=O)N1Cc1ccc(-c2ccncc2)cc1 (configuration not stated)	x	x	x	50µM*	2%[11.6 µM]	x
COc1ccc(-n2ncc(C(=O)NCc3cccs3)c2C2CCN(C(=O)OC(C)(C)C)CC2)cc1	3%	12%	-17%	-20%	x	-22%
Cc1ccc(N2CC(NC(=O)c3cccs3)CC2=O)cc1C (configuration not stated)	-9%	5%	0%	-15%	x	-5%[60.1 µM]
O=C(OCC(=O)N1CCN(C(=O)c2ccco2)CC1)c1ccc(S(=O)(=O)N2CCCCC2)cc1	u	14%	1%	-4%	-15%	-9%
C#CCOc1ccc(-c2nnc(Nc3cccc(C)c3)c3ccccc23)cc1	0%	u	u	-7%	x	89µM*
C=C1C[C@@]23CC[C@H]4[C@@](C)(CCC[C@@]4(C)C(=O)OC4OC(CO)C(O)C(O)C4O)[C@@H]2CC[C@]1(OC1OC(CO)C(O)C(O)C1OC1OC(CO)C(O)C(O)C1O)C3 (some centres not stated)	x	x	x	x	x	1%[60.1 µM]
CCC(C)NC(=O)NC(=O)CSc1nnc(-c2ccccc2F)n1C1CC1 (configuration not stated)	7%	27%	-4%	-8%	2%	-5%
COc1cc([N+](=O)[O-])ccc1-c1ccc(/C=N/NC(N)=O)o1	u	89µM*	-8%	9%	17%	-13%
COc1ccc(OC)c(S(=O)(=O)n2cnc3ccccc32)c1	27%	8%	11%	-1%	1%	3%
CCSC1=NC2(CCN(C(=O)NC3CCCCC3)CC2)N=C1c1ccc(Cl)cc1	0%	12%	5%	-11%	x	1%
COc1ccc(CN2COc3ccc4c(C)cc(=O)oc4c3C2)cc1	24%	18%	-7%	3%	x	-3%
c1coc(-c2nnc(-c3ccco3)nn2)c1	7.9µM*	u	45µM*	8.9µM*	20µM*	18µM*
O=C(CSc1nc2cc(Cl)ccc2s1)NC(=O)NCc1ccco1	45µM*	19%	-10%	35µM*	u	u
CCn1cc(C(=O)Nc2ncccc2O)c(=O)c2cc(F)c(N3CCN(C(=O)c4ccco4)CC3)cc21	-20%	71µM*	-3%	-2%	-2%[11.6 µM]	-29%
CCS(=O)(=O)c1ccc(C=NNc2nc3ccccc3o2)cc1	x	8%	2%	-8%	-12%	-9%
Cc1ccnc(NS(=O)(=O)c2ccc(NC(=O)Cc3cccs3)cc2)n1	20µM*	14µM*	u	2.5µM*	40µM*	32µM*
C[C@@H](/C=C/c1ccc2ccccc2c1)C1COC(=O)C[C@H]1O (some centres not stated)	x	-22%	6%	x	x	-11%
CCCOc1ccc(/C=C2\SC(N)=NC2=O)cc1OC	56µM*	u	12%	-18%	-7%	3%
CC(C)N1CCC(N2CCN(C3CCCC3)CC2CCO)CC1 (configuration not stated)	17%	61%	-4%	-20%	9%[57.1 µM]	1%

High-throughput results deposited in PubChem BioAssay by National Center for Advancing Translational Sciences (NCATS).
